About 310 (2.8%) of roughly 11,000 compounds were called active. The sample holds actives, similar compounds and a random draw of the others, so the mix is not that of the screen. Rule as the data show it: active = activity change below about -85%; inactive = the rest.

This assay has as its system intestinal alkaline phosphatase [Mus musculus]. The experiment in a line: activators of mouse IAP, confirmation, biochemical, luminescence, single concentration (AID 434970). The settings on record: purified mouse IAP, CDP-Star luminescence, 30 min, at 10 µM; activation factor: measured here: IAP activation factor, stronger effect = higher value; activity change, negative = activation: stronger effect = lower value.
Regarding `O=C(Nc1ccccc1)Nc1ccc(-n2ccc(C(F)(F)F)n2)cc1`, the activation factor is 1.6 and the activity change, negative = activation was -60% (inactive).

In the case of `CC(C)(C)N(NC(=O)Nc1ccc(Cl)c(Cl)c1)C(=O)c1ccccc1`, the activation factor was 3.95 and the activity change, negative = activation is -295% (active).

Take `Cc1ccc(NCc2nnc(SCC(N)=O)n2CC2CCCO2)c(C)c1` (stereo not given): the activation factor is 1.09 and the activity change, negative = activation is -9.4% (inactive).

For the compound `CC(C)c1ccc(N(CC(=O)Nc2ccc(S(=O)(=O)N3CCOCC3)cc2)S(C)(=O)=O)cc1`, the activation factor is 1.12 and the activity change, negative = activation is -12.1% (inactive).

Turning to `O=C(Nc1ccc2c(c1)CCC2)Nc1ccccc1F`, the activation factor worked out at 1.69 and the activity change, negative = activation was -68.5% (inactive).

For the compound `COc1ccc(CCNC(=O)NC2CCCCC2)cc1`, the activation factor amounted to 0.976 and the activity change, negative = activation was 2.4% (inactive).

Regarding `CC1(C)N=C(N)NC(Nc2ccccc2)=N1`, the activation factor was found to be 1.04 and the activity change, negative = activation was -4% (inactive).

As for `CCOC(=O)c1sc(NC(=O)Nc2cccc(Cl)c2)cc1C`, the activation factor is 1.83 and the activity change, negative = activation was -82.6% (inactive).

As for `COc1ccc(NC(=O)Nc2ccc3c(c2)C(=O)N([C@H](C)CO)C[C@H](C)[C@@H](CN(C)S(=O)(=O)c2ccc(OC)cc2)O3)cc1`, the activation factor was found to be 1.77 and the activity change, negative = activation was -77.3% (inactive).

Turning to `CC(C)c1ccc(NC(=S)NC2CCCCCC2)cc1`, the activation factor was 1.39 and the activity change, negative = activation was -38.9% (inactive).

With `COc1ccc(OC)c(NC(=O)C(=O)/C=C(\O)c2cc(OC)ccc2OC)c1`, the activation factor came out at 0.905 and the activity change, negative = activation is 9.55% (inactive).

For `CCN(CC)S(=O)(=O)c1ccc(NC(=O)CN(c2cccc(F)c2)S(C)(=O)=O)cc1`, the activation factor was 0.911 and the activity change, negative = activation is 8.85% (inactive).

As for `CCN(CC)C(=O)[C@H]1C[C@H](CC(=O)NCCc2ccccn2)C(=O)N2CCc3c([nH]c4cc(-c5ccco5)ccc34)[C@]12C`, the activation factor turned out to be 1.27 and the activity change, negative = activation is -27% (inactive).

Take `Fc1ccccc1Cn1nnc2c(NCc3ccccn3)ncnc21`: the activation factor worked out at 0.966 and the activity change, negative = activation is 3.35% (inactive).

In the case of `O=C(Nc1ccccc1)Nc1cccc(C(F)(F)F)c1`, the activation factor is 1.82 and the activity change, negative = activation is -82.1% (inactive).

With `Cc1noc(C)c1S(=O)(=O)Nc1ccc(C(=O)NC2CCCCCC2)cc1`, the activation factor amounted to 1.07 and the activity change, negative = activation was -7.15% (inactive).

For the compound `O=C1CCCCCN1Cc1nnc(SCc2nc3ccccc3s2)n1-c1ccccn1`, the activation factor stood at 0.923 and the activity change, negative = activation was 7.7% (inactive).

With `C[C@H](CO)N1C[C@H](C)[C@@H](CN(C)S(=O)(=O)c2cccs2)Oc2ccc(NC(=O)NC3CCCCC3)cc2C1=O`, the activation factor was determined as 2.6 and the activity change, negative = activation is -160% (active).

On to `CC[C@]12c3[nH]c4ccc(OC)cc4c3CCN1C(=O)C(CC(=O)NCCC1=CCCCC1)C[C@@H]2C(=O)N1CCN(C(=O)C2CC2)CC1` (stereo not given in full), for which the activation factor was determined as 1.01 and the activity change, negative = activation is -1.4% (inactive).

For `Cc1ccc(C(=O)NC(C)c2nc3ccccc3n2CC(=O)Nc2c(C)cc(C)cc2C)cc1` (stereo not given), the activation factor was 1.1 and the activity change, negative = activation was -10.2% (inactive).

Take `CC(C)Oc1cccc(C(=O)Nc2ccc(N3CCN(S(C)(=O)=O)CC3)cc2)c1`: the activation factor was 1.1 and the activity change, negative = activation is -10.2% (inactive).

As to `CC(C)(C)c1ccc(OCc2nc(-c3ccccn3)no2)c(Br)c1`, the activation factor was 0.924 and the activity change, negative = activation is 7.55% (inactive).

For `O=C(NCC1CCN(Cc2ccccc2F)CC1)Nc1cccc(Br)c1`, the activation factor was found to be 2.05 and the activity change, negative = activation is -105% (active).

As for `CC(C)Cc1ccc(CN2CCC(n3nccc3NC(=O)C3CCCC3)CC2)cc1`, the activation factor came to 1.98 and the activity change, negative = activation is -98.2% (active).

For the compound `CCN(CC(=O)Nc1ccc2c(c1)OCO2)Cc1nc2ccccc2c(=O)[nH]1`, the activation factor was 1.23 and the activity change, negative = activation was -23.5% (inactive).

For the compound `COC(=O)c1ccc(NC(=O)Nc2ccc(C)cc2)cc1`, the activation factor stood at 2.15 and the activity change, negative = activation was -115% (active).

As for `CCOC(=O)c1ccc(N2CCN(c3ccc(F)cc3)CC2)c(NC(=O)Nc2cccc(OC)c2)c1`, the activation factor turned out to be 1.55 and the activity change, negative = activation was -55% (inactive).

For the compound `Fc1ccc(OCc2nn3cnnc3s2)cc1`, the activation factor amounted to 0.923 and the activity change, negative = activation was 7.75% (inactive).

`COc1ccc(Cl)cc1C(=O)NCc1cnn(C)c1C`: the activation factor worked out at 0.932 and the activity change, negative = activation was 6.75% (inactive).

As for `CCOC(=O)c1ccc(-n2c(C)nc3c(cnn3-c3ccc(Cl)cc3)c2=O)cc1`, the activation factor amounted to 0.964 and the activity change, negative = activation is 3.55% (inactive).

In the case of `Cc1sc2nc(CN3CCOCC3)nc(NS(=O)(=O)c3ccc4c(c3)OCCO4)c2c1C`, the activation factor was 0.956 and the activity change, negative = activation was 4.4% (inactive).

With `COc1ccc2cc(C[C@@H]3CC[C@@H](CNC(N)=O)O3)ccc2c1`, the activation factor was 0.994 and the activity change, negative = activation was 0.55% (inactive).

`COc1ccc(-c2nnn(CC(=O)NC3CCCc4ccccc43)n2)cc1OC` (stereo not given): the activation factor was 1.06 and the activity change, negative = activation was -5.8% (inactive).

For the compound `COCc1c(C)cc(C)c(/C=N/O)c1C`, the activation factor amounted to 0.951 and the activity change, negative = activation is 4.9% (inactive).

`Cc1noc(C)c1S(=O)(=O)N1CCC(C(=O)NCCN2CCC(C)CC2)CC1`: the activation factor came out at 1.01 and the activity change, negative = activation is -1.4% (inactive).

In the case of `CCOC(=O)C1=CN(Cc2ccco2)S(=O)(=O)N(CC)C1c1ccc(C(F)(F)F)cc1` (stereo not given), the activation factor was found to be 0.893 and the activity change, negative = activation was 10.7% (inactive).

Take `COCCn1c(Sc2ccccc2)nc2c1c(=O)[nH]c(=O)n2C`: the activation factor stood at 1.07 and the activity change, negative = activation was -6.95% (inactive).

In the case of `CCOc1ccc(-n2cc(C(=O)Nc3cccc(Cl)c3)c3cc(OC)c(OC)cc3c2=O)cc1`, the activation factor was found to be 1.1 and the activity change, negative = activation is -10.2% (inactive).

With `O=C(c1ccco1)N1CCN(C(=O)C2CCN(S(=O)(=O)c3cnc[nH]3)CC2)CC1`, the activation factor amounted to 0.909 and the activity change, negative = activation is 9.15% (inactive).

Regarding `O=C(Nc1cccc(F)c1)NC1CCCCCCC1`, the activation factor turned out to be 2.42 and the activity change, negative = activation is -142% (active).

As to `Cc1ccccc1-n1nc(C(=O)O)c(C)c(C#N)c1=O`, the activation factor is 0.98 and the activity change, negative = activation was 2.05% (inactive).

Consider `CCOc1ccc2nc(NC(=O)Nc3ccccc3)sc2c1`, for which the activation factor came out at 1.04 and the activity change, negative = activation was -3.8% (inactive).

On to `Cc1cc(NC(=O)CN2C(=O)C3CC=CCC3C2=O)no1` (stereo not given), for which the activation factor is 0.929 and the activity change, negative = activation is 7.05% (inactive).

`C[C@H](CO)N1C[C@H](C)[C@@H](CN(C)C(=O)Nc2ccccc2)Oc2ccc(NC(=O)Nc3ccc4c(c3)OCO4)cc2C1=O`: the activation factor is 2.17 and the activity change, negative = activation is -117% (active).

Take `Cc1cc(NC(=O)CC23CC4CC(C2)CC(CC(=O)Nc2cc(C)on2)(C4)C3)no1`: the activation factor was determined as 1.02 and the activity change, negative = activation is -1.55% (inactive).

As to `Cc1cccc(NC(=S)NC2CCSc3ccccc32)c1` (stereo not given), the activation factor was determined as 3.43 and the activity change, negative = activation is -242% (active).

As for `COCCn1c(-c2cc(OC)c(OC)c(OC)c2)nc2oc3ccccc3c(=O)c2c1=O`, the activation factor came to 0.931 and the activity change, negative = activation is 6.9% (inactive).

As to `COc1cccc(OCC(=O)Nc2ccccc2NC(C)=O)c1`, the activation factor was 1.08 and the activity change, negative = activation is -8.25% (inactive).

For `COc1ccc(Cl)cc1N1C(=O)[C@@H]2C(c3cccc(OC)c3OC)=NO[C@@H]2C1=O`, the activation factor turned out to be 1 and the activity change, negative = activation was 0.05% (inactive).

Turning to `Cc1cc(C)c(S(=O)(=O)NNC(=O)C2CCN(Cc3ccccc3)CC2)c(C)c1`, the activation factor stood at 0.968 and the activity change, negative = activation is 3.2% (inactive).

These data come from PubChem BioAssay AID434970 (Sanford-Burnham Center for Chemical Genomics, 2010).
